Experimental findings from PubChem BioAssay are described below.

The test system of assay [1] is Aerobactin synthetase IucA (Klebsiella pneumoniae). Put plainly: IucA aerobactin synthetase inhibitors, biochemical, Tocris library, absorbance (AID 1345561; call rule not given here;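 further: 100% = enzyme without compound and 0% = no enzyme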). Particulars: purified IucA enzyme assay, absorbance (OD) read-out; stronger effect = lower value;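 tested at 8 µM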.
The nature of assay [2]: sensitizers of A549 cells to miR-34 induction, primary screen, imaging, A549 dox-inducible miR-34, nuclei and caspase counts (AID 1347080). Particulars: A549 miR-34 inducible, Hoechst nuclei count, 48 h.
The nature of assay [3]: survival rescue of mitochondrial mutant cells in low glucose, primary screen, MELAS cybrids, Rieske KO mouse fibroblasts, CellTiter-Glo (AID 1508586;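 active means mean z-score across replicates of 1.96 or higher in either the MELAS or the Rieske mutant cell line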;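 further: z relative to plate mean and SD of compound and empty wells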).
Assay [4] is described as follows: viability rescue of complex I mutant cybrids, primary screen, cell-based, galactose medium, ATP luminescence (AID 1645843;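 active means z-score of at least 1.8 in each of two replicates, scored against plate mean and spread of sample wells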;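 further: positive z means more ATP and so rescue of galactose-driven cybrid death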). To be noted: complex I mutant cybrid cells, 72 h, stronger effect = higher value.
The mark [5] stands for this setting: stronger effect = lower value, cell number ratio, induced over uninduced.
Setting [6] is: measured here: relative caspase fold change +Dox/-Dox.
[7] abbreviates: measured here: total cells with miR-34 induction, stronger effect = lower value.
The mark [8] stands for this setting: measured here: total cells without miR-34 induction.
[9] abbreviates: MELAS cybrid survival, CellTiter-Glo 48 h, stronger effect = higher value.
Where [10] appears, read: Rieske KO mouse fibroblast survival, CellTiter-Glo 72 h.

Values joined by “and” are separate entries in the source; they are usually repeats but may differ in a detail not shown here. Equal values may be shown once. Active and inactive are the calls of the source.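 How the source made its calls, unless noted: active means compounds whose cell count with miR-34 switched on is under 0.7 times the count with it off; inactive means the rest.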

One may read the remaining activity as the signal under treatment as a percentage of the control signal. `O=C(CCCCCN1C(=O)c2cccc3cccc(c23)C1=O)NO`: the remaining activity in assay [1] is 87.2% (inactive). Moreover, the fold change in assay [2] (setting [5]) is 0.869 (inactive) and 1.23 (inactive); in assay [2] (setting [6]) it was 0.881 and 1.17. The cell count in assay [2] (setting [7]) is 1710 and 2290; in assay [2] (setting [8]), 1970 and 1860. The z-score in assay [3] (setting [9]) is 1.18 (inactive); in assay [3] (setting [10]), 1.2; in assay [4] it was -0.53 (inactive).

`Cc1cc(F)c(Nc2ncnc3cc(OCc4ccccc4)ccc23)cc1O`: the remaining activity in assay [1] is 105% (inactive). The fold change is 0.94 (inactive) and 0.947 (inactive) in assay [2] (setting [5]); 0.62 and 2.22 in assay [2] (setting [6]). Also, the cell count in assay [2] (setting [7]) is 7080 and 7020; in assay [2] (setting [8]), 7530 and 7420. Also, the z-score is 0.202 (inactive) in assay [3] (setting [9]), 0.0931 in assay [3] (setting [10]) and 1.85 (inactive) in assay [4].

On to `COC(=O)C(Cc1ccc(OCCn2c(=O)sc3cc(C(=O)c4ccccc4)ccc32)cc1)C(=O)OC`, for which, in assay [1], the remaining activity was 104% (inactive). In addition, the figures for the fold change in assay [2] (setting [5]) and in assay [2] (setting [6]) were 0.909 (inactive) and 1.26, respectively. The cell count turned out to be 8190 in assay [2] (setting [7]) and 9020 in assay [2] (setting [8]). Also, the z-score in assay [4] is -0.89 (inactive).

In the case of `CC(C)[C@H](NS(=O)(=O)c1ccc(-c2ccc(Br)cc2)cc1)C(=O)O`, in assay [1], the remaining activity was 100% (inactive). Further, the results for the fold change in assay [2] (setting [5]) and in assay [2] (setting [6]) were 0.908 (inactive) and 1.47, respectively. Besides, the cell count in assay [2] (setting [7]) worked out at 8980; in assay [2] (setting [8]) it was 9890. The z-score in assay [4] was 0.745 (inactive).

For the compound `CCCCCN=c1ccn(Cc2ccccc2)c2ccccc12`, the remaining activity in assay [1] is 114% (inactive). The fold change in assay [2] (setting [5]) was 1.09 (inactive); in assay [2] (setting [6]) it was 0.778. The cell count in assay [2] (setting [7]) is 1550; in assay [2] (setting [8]), 1420. For the same compound, the z-score in assay [4] is -0.705 (inactive).

`CC[C@]1(O)C[C@H]2CN(CCc3c([nH]c4ccccc34)[C@@](C(=O)OC)(c3cc4c(cc3OC)N(C)[C@H]3[C@@](O)(C(=O)OC)[C@H](OC(C)=O)[C@]5(CC)C=CCN6CC[C@]43[C@@H]65)C2)C1`: in assay [1], the remaining activity was 123% (inactive). In addition, the results for the fold change in assay [2] (setting [5]) and in assay [2] (setting [6]) were 1.06 (inactive) and 0.382, respectively. The cell count was determined as 1570 in assay [2] (setting [7]) and 1480 in assay [2] (setting [8]). In assay [4], the z-score is -0.65 (inactive).

As to `CC(C)[C@H]1c2ccc(F)cc2CC[C@@]1(CCN(C)CCCc1nc2ccccc2[nH]1)OC(=O)C1CC1`, in assay [1], the remaining activity is 104% (inactive). For the same compound, the fold change was 0.792 (inactive) in assay [2] (setting [5]) and 1.77 in assay [2] (setting [6]). Besides, the cell count in assay [2] (setting [7]) was 263; in assay [2] (setting [8]), 332. The z-score in assay [4] is -0.705 (inactive).

As for `O=C(NC1CCN(Cc2ccccc2)CC1)c1ccc(I)cc1`, the remaining activity in assay [1] was 113% (inactive). The fold change was 0.862 (inactive) in assay [2] (setting [5]) and 0.815 in assay [2] (setting [6]). The figures for the cell count in assay [2] (setting [7]) and in assay [2] (setting [8]) were 6720 and 7800, respectively. Moreover, in assay [4], the z-score was -0.755 (inactive).

Turning to `CC(=O)NCCc1c(Cc2ccccc2)[nH]c2ccccc12`, the remaining activity in assay [1] was 105% (inactive). In addition, the fold change in assay [2] (setting [5]) is 1.03 (inactive); in assay [2] (setting [6]), 0.867. In addition, the cell count in assay [2] (setting [7]) was found to be 7430; in assay [2] (setting [8]), 7230. Besides, the z-score in assay [4] is 0.025 (inactive).

Consider `Cc1ccc(CC2(O)CCN(CCOc3ccc(O)cc3)CC2)cc1`, for which the remaining activity in assay [1] is 89.8% (inactive). The fold change in assay [2] (setting [5]) was 0.939 (inactive); in assay [2] (setting [6]), 2.38. The cell count in assay [2] (setting [7]) is 7760; in assay [2] (setting [8]), 8270. Also, the z-score in assay [4] was -0.49 (inactive).

As to `CCCC[P+](CCCC)(CCCC)Cc1ccc(NC(=O)[C@@H](Cc2ccc3ccccc3c2)NC(=NC2CCCCC2)NC2CCCCC2)cc1`, the remaining activity in assay [1] is 117% (inactive). Besides, the fold change in assay [2] (setting [5]) is 1.01 (inactive); in assay [2] (setting [6]) it was 1.13. Also, the cell count in assay [2] (setting [7]) worked out at 2940; in assay [2] (setting [8]), 2900. Also, in assay [4], the z-score is -0.83 (inactive).

With `OC1CCC(Nc2nc(-c3ccccc3)nc3[nH]ccc23)CC1` (centres undefined), the remaining activity in assay [1] was 112% (inactive). The fold change in assay [2] (setting [5]) was 0.975 (inactive); in assay [2] (setting [6]) it was 1.31. The cell count was found to be 8990 in assay [2] (setting [7]) and 9220 in assay [2] (setting [8]). Besides, the z-score in assay [4] was 1.67 (inactive).

In the case of `CS(=O)(=O)c1ccc(Cn2c3c(c4cc(F)cc(F)c42)CCCC3CC(=O)O)cc1` (centres undefined), the remaining activity in assay [1] is 110% (inactive). In addition, the results for the fold change in assay [2] (setting [5]) and in assay [2] (setting [6]) were 0.908 (inactive) and 0.675, respectively. In addition, the cell count amounted to 8590 in assay [2] (setting [7]) and 9460 in assay [2] (setting [8]). Besides, the z-score in assay [4] is 0.655 (inactive).

In the case of `CC(N)=NCCCC[C@H](N)C(=O)O`, the remaining activity in assay [1] is 91.3% (inactive). Also, the fold change was 0.958 (inactive) in assay [2] (setting [5]) and 0.902 in assay [2] (setting [6]). The cell count in assay [2] (setting [7]) came out at 8960; in assay [2] (setting [8]) it was 9350. Also, the z-score in assay [4] was 0.135 (inactive).

Consider `CC(C)c1ccc(C(=O)c2cccs2)c(SCCCCCCCCN(C)C)n1`, for which the remaining activity in assay [1] is 107% (inactive). Also, the fold change in assay [2] (setting [5]) is 1.16 (inactive); in assay [2] (setting [6]), 1.04. Further, the cell count turned out to be 3590 in assay [2] (setting [7]) and 3100 in assay [2] (setting [8]). Also, the z-score in assay [4] was -1.04 (inactive).

For the compound `COc1ccc(-c2ccc(=N)n(CCCC(=O)O)n2)cc1`, the remaining activity in assay [1] was 122% (inactive). Further, the fold change in assay [2] (setting [5]) is 0.902 (inactive); in assay [2] (setting [6]), 0.531. Besides, the cell count in assay [2] (setting [7]) was found to be 8640; in assay [2] (setting [8]) it was 9580. The z-score in assay [4] was -0.295 (inactive).

As for `N[C@@H](C(=O)O)c1ccc(O)c(C(=O)O)c1`, the remaining activity in assay [1] is 100% (inactive). Besides, the fold change was 0.932 (inactive) in assay [2] (setting [5]) and 0.807 in assay [2] (setting [6]). Further, the values for the cell count in assay [2] (setting [7]) and in assay [2] (setting [8]) were 8680 and 9320, respectively. Further, the z-score in assay [4] is -0.18 (inactive).

On to `CCC(=O)NC1CCc2cccc(OC)c2C1` (centres undefined), for which the remaining activity in assay [1] is 123% (inactive). Moreover, the fold change is 1.01 (inactive) in assay [2] (setting [5]) and 0.925 in assay [2] (setting [6]). The values for the cell count in assay [2] (setting [7]) and in assay [2] (setting [8]) were 8550 and 8470, respectively. Further, the z-score in assay [4] was -0.165 (inactive).

`COc1ccc(-c2nc(-c3ccc(-c4cccc(Cl)c4)o3)[nH]c2-c2ccc(OC)cc2)cc1`: the remaining activity in assay [1] is 125% (inactive). Also, the fold change is 0.932 (inactive) and 1.97 (inactive) in assay [2] (setting [5]); 1.76 and 0.641 in assay [2] (setting [6]). Besides, the cell count in assay [2] (setting [7]) is 4720 and 2100; in assay [2] (setting [8]) it was 5060 and 1060. Also, the z-score in assay [4] was -0.15 (inactive).

Take `C/C(=N\NC(=O)[C@@H]1C(=O)NC[C@H]1c1ccccc1)c1cccc(Br)c1`: in assay [1], the remaining activity is 103% (inactive). In addition, the fold change in assay [2] (setting [5]) was 0.887 (inactive); in assay [2] (setting [6]), 1.69. The cell count amounted to 8430 in assay [2] (setting [7]) and 9510 in assay [2] (setting [8]). Moreover, the z-score in assay [4] is 0.375 (inactive).

As for `COc1cc2c(cc1OC)C(c1ccc(N)cc1)=NNC(=O)C2`, the remaining activity in assay [1] is 103% (inactive). Moreover, the fold change is 1.07 (inactive) in assay [2] (setting [5]) and 0.53 in assay [2] (setting [6]). In addition, the cell count in assay [2] (setting [7]) amounted to 4030; in assay [2] (setting [8]), 3760. The z-score in assay [4] is 0.045 (inactive).

For `Cc1ccc(/C=C2\CNC/C(=C\c3ccc(C)cc3)C2=O)cc1`, the remaining activity in assay [1] was 95.5% (inactive). The fold change in assay [2] (setting [5]) was 0.9 (inactive); in assay [2] (setting [6]), 0.964. Moreover, the cell count in assay [2] (setting [7]) came to 500; in assay [2] (setting [8]), 556. The z-score in assay [4] is -0.645 (inactive).

On to `CCCN(C/C=C/I)C1CCc2cccc(O)c2C1` (centres undefined), for which the remaining activity in assay [1] was 123% (inactive). The values for the fold change in assay [2] (setting [5]) and in assay [2] (setting [6]) were 0.893 (inactive) and 1.14, respectively. For the same compound, the cell count was 8040 in assay [2] (setting [7]) and 9000 in assay [2] (setting [8]). Also, the z-score in assay [4] is -0.945 (inactive).

As to `O=C(O)CCC/C=C\C[C@@H]1CO[C@H](C(F)(F)F)O[C@@H]1c1ccccc1O`, the remaining activity in assay [1] was 111% (inactive). Further, the values for the fold change in assay [2] (setting [5]) and in assay [2] (setting [6]) were 0.924 (inactive) and 0.777, respectively. Also, the cell count was 7790 in assay [2] (setting [7]) and 8430 in assay [2] (setting [8]). The z-score in assay [4] was 0.14 (inactive).

As to `CCCCN1CCC(CCC(=O)c2cc(Cl)c(N)cc2OC)CC1`, the remaining activity in assay [1] was 95.7% (inactive). Also, the fold change in assay [2] (setting [5]) is 0.973 (inactive); in assay [2] (setting [6]), 1.12. For the same compound, the values for the cell count in assay [2] (setting [7]) and in assay [2] (setting [8]) were 8560 and 8800, respectively. Further, the z-score in assay [4] is -0.48 (inactive).
